{"source": "PubChem BioAssay", "key": {"[1]": {"assay": "viability loss in pontine glioma line – cell-based, SU-DIPG-XIII, MIPE4.0, CellTiter-Glo, qHTS, dose response (AID 1347061; cut-off not given, nearly all actives have AC50 up to about 37 µM;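 note: cells exposed to compound for 48 hours before readout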)", "conditions": "CellTiter-Glo ATP luminescence"}, "[2]": {"assay": "viability loss in pontine glioma line – cell-based, SU-DIPG-IV, MIPE4.0, CellTiter-Glo, qHTS, dose response (AID 1347063; cut-off not given, nearly all actives have AC50 up to about 30 µM;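 note: compound exposure lasted 48 hours before the viability readout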)", "conditions": "CellTiter-Glo ATP luminescence"}, "[3]": {"assay": "viability loss in pontine glioma line – cell-based, SU-DIPG-XXV, MIPE5.0, CellTiter-Glo, qHTS, dose response (AID 1347065; cut-off not given, nearly all actives have AC50 up to about 26 µM;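 note: cells exposed to compound for 48 hours before ATP readout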)", "conditions": "CellTiter-Glo ATP luminescence"}, "[4]": {"assay": "growth inhibition of DIPG cells – cell-based, MIPE5.0 library, qHTS (AID 1347068; cut-off not given, nearly all actives have IC50 up to about 30 µM;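 for IC50: cells exposed to compound for 48 hours before viability readout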)", "conditions": "SU-DIPG-XXV viability"}, "[5]": {"assay": "viability loss with induced miR-34 in A549 – imaging, A549 dox-inducible miR-34, nuclei and caspase counts, primary screen (AID 1347080;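 active = compounds whose cell count with miR-34 switched on is under 0.7 times the count with it off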)", "conditions": "A549 miR-34 inducible, Hoechst nuclei count, 48 h"}, "[6]": {"assay": "MELAS cybrid and Rieske KO viability enhancers – cell-based, MELAS cybrids, Rieske KO mouse fibroblasts, CellTiter-Glo, primary screen (AID 1508586;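 active = mean z-score across replicates of 1.96 or higher in either the MELAS or the Rieske mutant cell line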;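 note: z relative to plate mean and SD of compound and empty wells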)", "conditions": "low glucose"}, "[7]": {"assay": "growth inhibition of DIPG cells – cell-based, MIPE4.0 library, CellTiter-Glo luminescence, qHTS (AID 1347066; cut-off not given, nearly all actives have AC50 up to about 30 µM;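 note: cells exposed to compound for 48 hours before readout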)", "conditions": "SU-DIPG-VI viability, CellTiter-Glo ATP luminescence"}, "[8]": {"assay": "compounds altering HSF1 focus formation in cells – imaging, Selleck Cancer Library (AID 1347162; in the data active = plate-normalised HSF1 focus index below about 0.46)", "conditions": "human cells, HSF1 nuclear foci imaging, at 10 µM; SSMD: measured here: HSF1 foci SSMD mean; cell count: measured here: cell number; plate-normalised HSF1 focus index: stronger effect = lower value"}, "[9]": {"assay": "drug combination growth inhibition, ovarian cancer – cell-based, oncology-focused library, rucaparib conditional, profiling panel (AID 1508598)", "conditions": "patient-derived ovarian cancer cells, CellTiter-Glo viability, 144 h, stronger effect = lower value"}, "[10]": {"conditions": "stronger effect = lower value, cell number ratio, induced over uninduced"}, "[11]": {"conditions": "measured here: relative caspase fold change +Dox/-Dox"}, "[12]": {"conditions": "measured here: total cells with miR-34 induction, stronger effect = lower value"}, "[13]": {"conditions": "measured here: total cells without miR-34 induction"}, "[14]": {"conditions": "MELAS cybrid survival, CellTiter-Glo 48 h, stronger effect = higher value"}, "[15]": {"conditions": "Rieske KO mouse fibroblast survival, CellTiter-Glo 72 h"}}, "note": "Inconclusive results are not listed. Calls of active or inactive are those of the source.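 Rule for the calls, unless noted: active = normalized viability below 100% at a tested concentration; inactive = the rest.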", "data": [{"smiles": "CCCCOc1c(C(=O)c2c(F)cc(C)cc2F)cnc2n[nH]cc12", "values": [{"measurement": "outcome", "setting": "[1]", "value": "inactive"}, {"measurement": "AC50", "setting": "[2]", "value": "4.18 µM (active)"}, {"measurement": "AC50", "setting": "[3]", "value": "1.66 µM (active)"}, {"measurement": "IC50", "setting": "[4]", "value": "3.72 µM (active)"}, {"measurement": "fold change", "setting": "[5]; [10]", "value": "1.03 (inactive)"}, {"measurement": "fold change", "setting": "[5]; [11]", "value": 0.597}, {"measurement": "cell count", "setting": "[5]; [12]", "value": 1950}, {"measurement": "cell count", "setting": "[5]; [13]", "value": 1900}, {"measurement": "z-score", "setting": "[6]; [14]", "value": "0.523 (inactive)"}, {"measurement": "z-score", "setting": "[6]; [15]", "value": -1.74}]}, {"smiles": "CCOC(=O)c1c(CSc2ccccc2)n(C)c2cc(Br)c(O)c(CN(C)C)c12", "values": [{"measurement": "outcome", "setting": "[1]", "value": "inactive"}, {"measurement": "AC50", "setting": "[3]", "value": "20.9 µM (active)"}, {"measurement": "outcome", "setting": "[7]", "value": "inactive"}, {"measurement": "outcome", "setting": "[4]", "value": "inactive"}, {"measurement": "fold change", "setting": "[5]; [10]", "value": "0.89 (inactive)"}, {"measurement": "fold change", "setting": "[5]; [11]", "value": 0.958}, {"measurement": "cell count", "setting": "[5]; [12]", "value": 6100}, {"measurement": "cell count", "setting": "[5]; [13]", "value": 6850}, {"measurement": "z-score", "setting": "[6]; [14]", "value": "-0.35 (inactive)"}, {"measurement": "z-score", "setting": "[6]; [15]", "value": -0.358}]}, {"smiles": "COc1cc2ncnc(Nc3cc(Br)c(O)c(Br)c3)c2cc1OC", "values": [{"measurement": "outcome", "setting": "[1]", "value": "inactive"}, {"measurement": "AC50", "setting": "[2]", "value": "2.35 µM (active)"}, {"measurement": "outcome", "setting": "[7]", "value": "inactive"}]}, {"smiles": "COc1ccc(COc2cc3oc(=O)c4cc(C(C)O)ccc4c3cc2OC)cc1", "note": "(configuration not stated)", "values": [{"measurement": "outcome", "setting": "[1]", "value": "inactive"}, {"measurement": "outcome", "setting": "[3]", "value": "inactive"}, {"measurement": "outcome", "setting": "[4]", "value": "inactive"}, {"measurement": "fold change", "setting": "[5]; [10]", "value": "0.923 (inactive)"}, {"measurement": "fold change", "setting": "[5]; [11]", "value": 1.45}, {"measurement": "cell count", "setting": "[5]; [12]", "value": 7360}, {"measurement": "cell count", "setting": "[5]; [13]", "value": 7980}, {"measurement": "SSMD", "setting": "[8]", "value": -0.619}, {"measurement": "cell count", "setting": "[8]", "value": 7240}, {"measurement": "plate-normalised HSF1 focus index", "setting": "[8]", "value": "0.961 (inactive)"}, {"measurement": "z-score", "setting": "[6]; [14]", "value": "-0.463 (inactive)"}, {"measurement": "z-score", "setting": "[6]; [15]", "value": 0.921}, {"measurement": "viability", "setting": "[9]; at 0.000305 µM, OCI-C5x cells, with rucaparib 10 µM, 100% = cells with rucaparib alone", "value": "108% (inactive)"}, {"measurement": "viability", "setting": "[9]; at 0.000305 µM, OCI-C5x cells, without rucaparib", "value": "122% (inactive)"}, {"measurement": "viability", "setting": "[9]; at 0.000305 µM, OCI-P5x cells, with rucaparib 20 µM, 100% = cells with rucaparib alone", "value": "103% (inactive)"}, {"measurement": "viability", "setting": "[9]; at 0.000305 µM, OCI-P5x cells, without rucaparib", "value": "97.5% (active)"}, {"measurement": "viability", "setting": "[9]; at 0.00122 µM, OCI-C5x cells, with rucaparib 10 µM, 100% = cells with rucaparib alone", "value": "119% (inactive)"}, {"measurement": "viability", "setting": "[9]; at 0.00122 µM, OCI-C5x cells, without rucaparib", "value": "114% (inactive)"}, {"measurement": "viability", "setting": "[9]; at 0.00122 µM, OCI-P5x cells, with rucaparib 20 µM, 100% = cells with rucaparib alone", "value": "108% (inactive)"}, {"measurement": "viability", "setting": "[9]; at 0.00122 µM, OCI-P5x cells, without rucaparib", "value": "98% (active)"}, {"measurement": "viability", "setting": "[9]; at 0.00488 µM, OCI-C5x cells, with rucaparib 10 µM, 100% = cells with rucaparib alone", "value": "121% (inactive)"}, {"measurement": "viability", "setting": "[9]; at 0.00488 µM, OCI-C5x cells, without rucaparib", "value": "104% (inactive)"}, {"measurement": "viability", "setting": "[9]; at 0.00488 µM, OCI-P5x cells, with rucaparib 20 µM, 100% = cells with rucaparib alone", "value": "98.6% (active)"}, {"measurement": "viability", "setting": "[9]; at 0.00488 µM, OCI-P5x cells, without rucaparib", "value": "101% (inactive)"}, {"measurement": "viability", "setting": "[9]; at 0.0195 µM, OCI-C5x cells, with rucaparib 10 µM, 100% = cells with rucaparib alone", "value": "118% (inactive)"}, {"measurement": "viability", "setting": "[9]; at 0.0195 µM, OCI-C5x cells, without rucaparib", "value": "118% (inactive)"}, {"measurement": "viability", "setting": "[9]; at 0.0195 µM, OCI-P5x cells, with rucaparib 20 µM, 100% = cells with rucaparib alone", "value": "99.9% (active)"}, {"measurement": "viability", "setting": "[9]; at 0.0195 µM, OCI-P5x cells, without rucaparib", "value": "98.3% (active)"}, {"measurement": "viability", "setting": "[9]; at 0.0781 µM, OCI-C5x cells, with rucaparib 10 µM, 100% = cells with rucaparib alone", "value": "122% (inactive)"}, {"measurement": "viability", "setting": "[9]; at 0.0781 µM, OCI-C5x cells, without rucaparib", "value": "114% (inactive)"}, {"measurement": "viability", "setting": "[9]; at 0.0781 µM, OCI-P5x cells, with rucaparib 20 µM, 100% = cells with rucaparib alone", "value": "103% (inactive)"}, {"measurement": "viability", "setting": "[9]; at 0.0781 µM, OCI-P5x cells, without rucaparib", "value": "96% (active)"}, {"measurement": "viability", "setting": "[9]; at 0.313 µM, OCI-C5x cells, with rucaparib 10 µM, 100% = cells with rucaparib alone", "value": "113% (inactive)"}, {"measurement": "viability", "setting": "[9]; at 0.313 µM, OCI-C5x cells, without rucaparib", "value": "100% (inactive)"}, {"measurement": "viability", "setting": "[9]; at 0.313 µM, OCI-P5x cells, with rucaparib 20 µM, 100% = cells with rucaparib alone", "value": "102% (inactive)"}, {"measurement": "viability", "setting": "[9]; at 0.313 µM, OCI-P5x cells, without rucaparib", "value": "92.5% (active)"}, {"measurement": "viability", "setting": "[9]; at 1.25 µM, OCI-C5x cells, with rucaparib 10 µM, 100% = cells with rucaparib alone", "value": "126% (inactive)"}, {"measurement": "viability", "setting": "[9]; at 1.25 µM, OCI-C5x cells, without rucaparib", "value": "107% (inactive)"}, {"measurement": "viability", "setting": "[9]; at 1.25 µM, OCI-P5x cells, with rucaparib 20 µM, 100% = cells with rucaparib alone", "value": "103% (inactive)"}, {"measurement": "viability", "setting": "[9]; at 1.25 µM, OCI-P5x cells, without rucaparib", "value": "94.4% (active)"}, {"measurement": "viability", "setting": "[9]; at 5 µM, OCI-C5x cells, with rucaparib 10 µM, 100% = cells with rucaparib alone", "value": "132% (inactive)"}, {"measurement": "viability", "setting": "[9]; at 5 µM, OCI-C5x cells, without rucaparib", "value": "130% (inactive)"}, {"measurement": "viability", "setting": "[9]; at 5 µM, OCI-P5x cells, with rucaparib 20 µM, 100% = cells with rucaparib alone", "value": "92.1% (active)"}, {"measurement": "viability", "setting": "[9]; at 5 µM, OCI-P5x cells, without rucaparib", "value": "90.6% (active)"}]}]}
